Many of the other results were omitted from the sample, so hits are more common in it than they were.
Pf Dd2 inh = qHTS Primary assay for Inhibitors of Plasmodium falciparum Dd2 growth in vitro; Potency, µM (titrated, usually from 28.9 µM), inactives show top-dose activity, negative = inhibition, most hits filed as inhibitors; 4.3% of 120,000 active; P. falciparum Dd2 growth, SYBR Green, 72 h; active means well fitted inhibition curve with a large enough effect;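 further: plate controls were DMSO vehicle for no effect and reference drug for full effect; nearly all actives have a fitted effect of over 65% in size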
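Readout: SYBR Green fluorescence, 485 nm excitation, 535 nm emission, after ~16 h lysis at 37C. Before that, Dd2-infected red cells (2.5% hematocrit) grew 72 h with compound, 29 uM top final concentration.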
Numbers without * were called inactive; i = inactive; ! = repeats disagree; [ ] = dose if it differs, or a comment. Potency means the concentration at half of the fitted maximal effect.

SMILES | Pf Dd2 inh
OC1(CN2CCN(Cc3cccc(Cl)c3)CC2)CCCNC1 (stereo unspecified) | -25%
Cc1noc(C)c1[S+](=O)([O-])N1CCc2nc(C(C)C)nc(-c3ccc(Cl)cc3)c2C1 | i
Cc1cc(C)c(C(=O)N2CCCC3(CN(C)C(=O)O3)C2)cn1 (stereo unspecified) | -2%
O=C(c1ccncc1)N1CCCN(CCc2ccccc2)c2ccccc21 | i
CCCOCCNC(=O)c1c(C)noc1-c1ccc(OC)cc1 | -11%
O=C(O)c1ccc(CN2CCC(N3CCCC(C(=O)N4CCCC4)C3)CC2)cc1 (stereo unspecified) | 6%
O=Cc1ccc(N2CCN(C(=O)N3CCCC3)CC2=O)cc1 | -3%[44.1 µM]
CCN(CC)c1cc(CCC(=O)N2CCC(COC)CC2)ccn1 | 1%
COc1ccccc1N1CCN(CC(O)COc2cc(C)cc(C)c2)CC1 (stereo unspecified) | 42%
CCc1cc(=O)n(CC(=O)Nc2ccccc2)c(-c2ccccc2)n1 | -3%
O=Cc1cccc(-c2ccc(F)cc2F)c1 | -11%[44.1 µM]
COCCO[C@H]1C(=O)N(C2CCN(S(=O)(=O)C(C)C)CC2)[C@H]1c1ccncc1 | -5%
COc1ccc(S(=O)(=O)N2CCC3(CC2)CC(OC)CCO3)cc1 (stereo unspecified) | 12%
CCN(C(=O)CN1C(=O)NC2(CCC(C)CC2)C1=O)c1ccccc1 (stereo unspecified) | -58%
COc1ccc(C(=O)N2CCn3c(nnc3C3CCCNC3)C2)cc1 (stereo unspecified) | 25%
COc1cccc(C(=O)NCC2CCCN(Cc3nc4ccccc4[nH]3)C2)c1OC (stereo unspecified) | i
CCOc1cc(CN2CCOc3ccc(C(=O)NCc4ccccc4F)cc3C2)ccc1O | -7%
Cc1cccc(CSc2nc3cc(C(=O)NC4CCCC4)ccc3c(=O)n2Cc2ccccc2)c1 | 18%
COc1ccc(NC(=O)Cn2c(=O)c(-c3noc(C)n3)c3n(c2=O)CCCC3)cc1Cl | -4%
Cn1c2ccccc2c2cnn(CC(=O)NCc3ccc(Cl)cc3)c(=O)c21 | 22%
O=C(c1ccn2nccc2c1)N1CCOCC1 | 13%[44.1 µM]
COc1ccc(OC)c(NC(=O)Cn2c(-c3ccc(F)cc3)nc(C)c(CCO)c2=O)c1 | -9%
Cc1cc2c(c(=O)n(-c3ccccc3)c(=O)n2CC(=O)Nc2ccccc2F)n1C | -6%
CCOC(=O)c1c(S(=O)(=O)N2CCCC(C(=O)Nc3cc(C)ccc3OC)C2)c(C)n(C)c1C (stereo unspecified) | 29%
Cc1ccc(NC(=O)c2ncn(-c3ccccc3)n2)cc1Cl | 9%
SMILES | Pf Dd2 inh
CCCCCC(=O)Nc1nc2c(s1)C[C@@H]1[C@](C)(CO)[C@H](O)CC[C@@]1(C)[C@@H]2CC(=O)Nc1cccc(O)c1 | 13µM*
Cn1cc(-c2ccc(Cl)cc2)c2nc(CNc3ccccc3)cn2c1=O | -24%[44.1 µM]
Cc1c[nH]c(C(=O)N2CCCC(CCc3cccc(C(F)(F)F)c3)C2)c1 (stereo unspecified) | -22%
CCOc1cc(C2Sc3ccccc3NC3=C2C(=O)c2ccccc23)ccc1O (stereo unspecified) | 11µM*
COc1cccc(-c2ccccc2NC(=O)C2CCN(Cc3ccccc3F)CC2)c1 | -19%
CCCCN(CC)CCNC(=O)C1CCCN(S(=O)(=O)c2cccc3nsnc23)C1 (stereo unspecified) | i
COc1cccc(NS(=O)(=O)c2ccc3c(c2)[C@H]2C=CC[C@H]2[C@@H](c2ccccc2Cl)N3)c1 | 10µM*
CCOc1cc(C2C(C(=O)OC)=C(C)NC3=C2C(=O)c2ccccc23)c(Br)cc1O (stereo unspecified) | -6%
CC(C)c1nc2c(c(-c3ccc(O)cc3)n1)CCN(Cc1cncs1)CC2 | -8%
CC(C)Oc1ccc(C(=O)NCC(c2ccc(N(C)C)cc2)N2CCCC2)cc1 (stereo unspecified) | 10µM*
CCOc1cc(=O)n2c(c1C(=O)Nc1ccc(Br)cc1F)CCCC2 | 24%
O=C(c1cc(-c2cccc(C(F)(F)F)c2)c2nncn2n1)N1CCOCC1 | 15%
O=[S+]1([O-])NC2(CCN(Cc3ccncc3)C2)CNc2ccccc21 (stereo unspecified) | 5%
Cc1ccc(NC(=O)C(=O)NCC(c2cccnc2)N2CCN(Cc3ccccc3)CC2)cc1F (stereo unspecified) | 8.9µM*
CN(C)c1ccc(-c2nc3ccccn3c2Nc2ccc3c(c2)OCCO3)cc1 | 10µM*
CCOC(=O)c1ccc(N2C(=O)c3n[nH]c(-c4cccs4)c3C2c2ccc(C(C)(C)C)cc2)cc1 (stereo unspecified) | 7.1µM*
O=C(c1scc2c1OCCO2)N1CCCC2(CCC(=O)N(C3CC3)C2)C1 (stereo unspecified) | -8%
O=C1[C@@H]2C[C@@H](CN2C2COC2)Oc2ccccc2N1Cc1ccc(OC(F)(F)F)cc1 | i
COc1cccc(CNC(=O)[C@@]23CCCC[C@H]2N(C)C(=O)CC3)c1OC | 1%
CC(C)C1=NS(=O)(=O)c2cc(NC(=O)c3ccco3)ccc2N1c1ccccc1 | i
CC1=NOC2(CCN(Cc3ccc(N(C)C)cc3)CC2)C1 | 10µM*
CCN(CC)CCCNC(=O)c1ccc2nc(N3CCCCC3)sc2c1 | -9%
CC1(C(=O)O)CCN(C(=O)c2cccc(Cl)c2)CC1 | -12%[44.1 µM]
CCc1nc(-c2ccc(C(=O)N3CCOCC3)cc2)n(-c2cccc(C)n2)n1 | -7%
C1CCC(c2noc(COCC3CC3)n2)NC1 (stereo unspecified) | -4%
SMILES | Pf Dd2 inh
O=C(CCC1CCCC1)NCCC1CCN(C(=O)Nc2cccc(F)c2)CC1 | -9%
CCC(=O)N1CCc2c(C(=O)NCc3cc(OC)ccc3OC)cccc21 | i
CCOc1ccccc1NC(=O)N1CCCCCCN(C)C(=O)CC1 | -24%
C=Cc1ccc(Cn2c(C)c(CNCc3ccccc3C)c(C(=O)O)c2C)cc1 | 2%
Cn1ccnc1C(=O)N1CCCCCCn2c(nnc2-c2ccc(F)cc2)CC1 | i
Fc1ccccc1-c1cnc2n[nH]c(-c3ccccc3)c2n1 | i
CCc1ccccc1NC(=O)Cn1c(N(C)Cc2ccccc2)nc(C)cc1=O | -8%
CN(C)[C@@H]1CN(C(=O)c2ccc(F)cc2F)C[C@H]1CO | 23%
COc1ccc(C(=O)NC[C@@H]2C=C(C)[C@H](Cc3nnc(-c4ccncc4)o3)C[C@H]2C(C)C)cc1 | 3.5µM*
C[C@@H]1CN(Cc2noc(C3CCCC3)n2)CC[C@@]1(O)C1CCC1 | -24%
COc1ccccc1N1CCN(C(=O)c2cnn(C(C)(C)C)c2C2CCN(C(=O)OC(C)(C)C)CC2)CC1 | 6.3µM*
Cc1ccc(CNC(=O)N2CCCCCCN(C)C(=O)[C@@H]3CCC[C@@H]32)cc1 | -10%
COc1ccc(CNC(=O)Cn2c(=O)c(-c3noc(C)n3)c3n(c2=O)CCCC3)cc1 | -22%
CCOC(=O)N1CCc2c(sc3c2c(=O)n(Cc2ccccc2)c(=O)n3CC(=O)Nc2cccc(CC)c2)C1 | 7.1µM*
CCN(CC)Cc1nc(C2(O)CCN(CCC(C)C)CC2)cs1 | 16µM*
COc1ccc(Cl)cc1NC(=O)N1CCC2(CC1)Oc1ccccc1C(=O)N2Cc1ccc(F)cc1 | 13µM*
